The panel holds about 83,000 compounds, 20% with a hit somewhere; the sample as a whole holds those more often.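 Each cell line was grown in a 96-well plate and treated with one concentration of compound for 48 hours. Values below 10 were considered active.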 Unmarked numbers belong to inactive results. The source made the active and inactive calls.
Assays:
Experiment in all cases: NCI-60 one-dose screen, 48 h (100 = growth as untreated, 0 = no growth, -100 = all killed)
Settings in all cases: 10 µM unless noted
EKVX NSCLC = system: EKVX NSCLC
SN12C renal = system: SN12C renal
UO-31 renal = system: UO-31 renal
TK-10 renal = system: TK-10 renal
ACHN renal = system: ACHN renal
A498 renal = system: A498 renal
MOLT-4 leukemia = system: MOLT-4 leukemia
SR leukemia = system: SR leukemia
CCRF-CEM leukemia = system: CCRF-CEM leukemia

Row | SMILES | growth (EKVX NSCLC) | growth (SN12C renal) | growth (UO-31 renal) | growth (TK-10 renal) | growth (ACHN renal) | growth (A498 renal) | growth (MOLT-4 leukemia) | growth (SR leukemia) | growth (CCRF-CEM leukemia)
1 | Cc1c(C(=O)Nc2nc3ccccc3[nH]2)cnn1-c1ccccn1 | 103% | 114% | 104% | 98.3% | 114% | 96.4% | 77.5% | 83.8% | 
2 | CC(/C=C/c1ccccc1)=N/NC(=O)c1ccncc1 | 107% | 99.8% | 89% | 105% | 111% | 95% | 92.2% | 88.9% | 92.5%
3 | CCCCCCCc1n(Cc2ccc3ccccc3c2)c2ccccc2[n+]1Cc1ccc2ccccc2c1 | -73.5% (active) | -79.8% (active) |  | -87.3% (active) | -87.4% (active) | -93.3% (active) | -68% (active) | -60.4% (active) | -59.1% (active)
4 | CN(C)CSc1nc2ccccc2s1 | 87.6% | 101% | 71.8% | 119% | 92.6% | 111% | 99.7% | 94.1% | 83.5%
5 | COc1ccc(/C(=N\O)c2cc(C)c(OC)c(C)c2)cc1O | 51.7% | 39.4% | 51.6% | 72% | 31.7% | 6.79% (active) | 13.8% | 10.3% | 7.8% (active)
6 | CN1CC=C(c2cc(NC(=O)Nc3ccc(Oc4ccnc(NC(=O)C5CC5)c4)c(F)c3)cc(C(F)(F)F)c2)CC1 | -19.9% (active) | 2.74% (active) | -1.84% (active) | -2.39% (active) | -1.41% (active) | -27.9% (active) | -4.01% (active) | -18.3% (active) | 1.49% (active)
7 | COC(=O)/C=C1\SC(=Nc2cccc(OC)c2)N(CCc2c[nH]c3ccccc23)C1=O | 76.1% | 64.4% | 76.3% | 89.3% | 78.4% | 90.1% | 2.83% (active) | 12% | 24.7%
8 | OCCNc1nc(NCCO)nc(Nc2ccc(C3=NN(c4cc(Cl)cc(Cl)c4)C(c4ccc(C(F)(F)F)cc4)C3)cc2)n1 (centres undefined) | 49.4% | 59.6% |  | 33.1% | 29.6% | 67.7% | 7.9% (active) | 4.83% (active) | -6.5% (active)
